From the supplement of paper PMC12350171 come the findings set out here.

Where a name gives a salt, the structure may show the parent alone.

The subject of this assay is Haemophilus parainfluenzae. In words: growth AUC normalised to DMSO control (fraction of control); higher = less growth inhibition, active = hit call of the paper. Particulars: 20 µM. A digest of the protocol:
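Pathogens were passaged twice under anaerobic conditions, then inoculated into pre-reduced mGAM plates at a starting OD578 of 0.01, with compound at 20 μM and 1% DMSO, and sealed with breathable membranes. For Haemophilus parainfluenzae, the medium was supplemented with hemin and NAD. OD578 was read every hour for 24 h in three biological replicates. Growth-curve AUC was calculated by the trapezoidal rule up to the exponential-to-stationary transition and normalised to DMSO controls on the same plate.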
Regarding `CN1[C@@H]2CC[C@H]1C[C@@H](OC(=O)c1c[nH]c3ccccc13)C2` [Tropisetron hydrochloride], the “growth AUC normalised to DMSO control” value was 1 (inactive).

`CC(N)CCCC(C)(C)O` (configuration not stated) [Heptaminol hydrochloride]: the “growth AUC normalised to DMSO control” value was 1.02 (inactive).

Take `Cc1c(O)c(=O)n(-c2ccccc2)n1C` [Antipyrine, 4-hydroxy]: the “growth AUC normalised to DMSO control” value is 0.974 (inactive).

As for `CC(=O)N(CC(O)CN(C(C)=O)c1c(I)c(C(=O)NCC(O)CO)c(I)c(C(=O)NCC(O)CO)c1I)c1c(I)c(C(=O)NCC(O)CO)c(I)c(C(=O)NCC(O)CO)c1I` (configuration not stated) [Iodixanol], the “growth AUC normalised to DMSO control” value was 0.976 (inactive).

Turning to `CN(C)CCCN1c2ccccc2Sc2ccc(Cl)cc21` [Chlorpromazine hydrochloride], the “growth AUC normalised to DMSO control” value was 0.981 (inactive).

Take `NCC[C@H](O)C(=O)N[C@@H]1C[C@H](N)[C@@H](O[C@H]2O[C@H](CN)[C@@H](O)[C@H](O)[C@H]2O)[C@H](O)[C@H]1O[C@H]1O[C@H](CO)[C@@H](O)[C@H](N)[C@H]1O` [Amikacin hydrate]: the “growth AUC normalised to DMSO control” value was 0.0269 (active).

For the molecule `CCC1=C(C)CN(C(=O)NCCc2ccc(S(=O)(=O)NC(=O)N[C@H]3CC[C@H](C)CC3)cc2)C1=O` [Glimepiride], the “growth AUC normalised to DMSO control” value was 1.02 (inactive).
